Assay results taken from ChEMBL document CHEMBL3433997, “St. Jude Leishmania screening dataset” (2016).
Values joined by “and” are separate entries in the source; they are usually repeats but may differ in a detail not shown here. Equal values may be shown once.

Experiments:
Format in all cases: functional
[1] = biological target: Solute carrier family 2, facilitated glucose transporter member 1 (Homo sapiens) (UniProt P11166); assay: ST_JUDE_LEISH: Cytotoxicity at 2uM final concentration against transgenic Leishmania Mexicana promastigotes LmGLUT1 that are glucose transport deficient and complemented with the human glucose transporter GLUT1. Activity is measured by DNA content using SYBR green in vitro
[2] = biological target: Hexose transporter 1 (Plasmodium falciparum) (UniProt O97467); assay: ST_JUDE_LEISH: Cytotoxicity at 2uM final concentration against transgenic Leishmania Mexicana promastigotes LmPfHT that are glucose transport deficient and complemented with the Plasmodium falciparum hexose transporter. Activity is measured by DNA content using SYBR green in vitro
[3] = biological target: Glucose transporter (Leishmania mexicana) (UniProt O61059); assay: ST_JUDE_LEISH: Cytotoxicity at 2uM final concentration against transgenic Leishmania Mexicana promastigotes LmGT2 that are glucose transport deficient and complemented with the L. Mexicana glucose transporter 2. Activity is measured by DNA content using SYBR green in vitro

Sequence of Solute carrier family 2, facilitated glucose transporter member 1 (Homo sapiens) (P11166 whole entry): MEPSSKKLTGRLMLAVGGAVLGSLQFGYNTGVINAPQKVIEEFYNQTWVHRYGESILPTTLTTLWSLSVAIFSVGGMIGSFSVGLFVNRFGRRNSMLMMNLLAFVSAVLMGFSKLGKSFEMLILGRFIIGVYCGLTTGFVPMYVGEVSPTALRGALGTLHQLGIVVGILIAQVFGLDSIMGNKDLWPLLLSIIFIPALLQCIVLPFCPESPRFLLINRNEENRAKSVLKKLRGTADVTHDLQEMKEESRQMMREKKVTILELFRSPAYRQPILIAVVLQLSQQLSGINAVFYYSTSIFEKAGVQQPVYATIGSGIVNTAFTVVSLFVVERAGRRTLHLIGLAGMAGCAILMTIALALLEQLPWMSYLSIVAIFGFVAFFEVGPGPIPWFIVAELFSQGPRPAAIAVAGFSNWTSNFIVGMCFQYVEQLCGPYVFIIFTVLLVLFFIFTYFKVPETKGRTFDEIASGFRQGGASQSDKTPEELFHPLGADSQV

SMILES | inhibition [1] | inhibition [2] | inhibition [3]
O=C1CCCN1CCCNCc1cccc(-c2ccc(-c3nc4ccccc4[nH]3)s2)c1 | -0.73% | 0.07% | -0.46%
O=C(c1ccc(-c2ccccn2)s1)N1CCc2cc3nccc(N4CCN5CCC[C@H]5C4)c3cc21 | 8.55% | 8.34% | 8.66%
Oc1cccc(-c2nc3cc(C4=NC5CCCCC5N4)ccc3[nH]2)c1 (centres undefined) | 3.58% and 0.07% | 3.97% and -1.13% | 2.39% and 0.63%
c1ccc2[nH]c(-c3ccc(-c4ccc(CN5CCN(CCN6CCOCC6)CC5)cc4)cc3)nc2c1 | 11.2% | 12.4% | 4.36%
CCN1CCN(Cc2ccc(NC(=O)c3cc4ccc5cccnc5c4[nH]3)cc2)CC1 | 17.2% | 15.9% | 11.4%
COc1ccc(Cn2c(Nc3cccc(C(F)(F)F)c3)nc3cc(C(=O)NC4CC4)cnc32)cc1Cl | -1.9% | -0.56% | -3.22%
COc1ccc(NC(=O)Nc2cc(C)nc3cccnc23)cc1Cn1ccnc1 | 1.73% | 1.25% | 0.47%
CCOc1ccc(-c2nonc2NC(=O)c2ccc(OC)cc2)cc1OCC | -1.17% | 4.75% | -0.16%
CCN(CC)Cc1ccc2c(=O)cc(CCc3cccc(F)c3F)n(CC(=O)N(Cc3ccc(-c4ccc(C(F)(F)F)cc4)cc3)C(C)C)c2c1 | 1.44% | 2% | -0.21%
CCc1cn2c3c(cc(C(=O)N[C@@H](Cc4cccc(Cl)c4)[C@H](O)CNC4CCOCC4)cc13)N(C)S(=O)(=O)CC2 | 2.87% | -0.33% | 1.44%
CN(C)Cc1cccc(-c2ccc3ccnc(N)c3c2)c1 | 1.78% | 3.34% | 1.17%
CCCCN(Cc1cc(Cl)c(OC)c(OC)c1)c1ccc(C(O)(C(F)(F)F)C(F)(F)F)cc1 | 1.29% | 4.14% | -0.33%
O=C(O)c1cc(C(F)(F)F)co1 | -2.13% | -1.54% | -0.54%
COc1cccc2c(N/N=C/c3ccc([N+](=O)[O-])cc3)ccnc12 | 11.3% | 6.04% | 1.25%
COc1ccc(Cc2c(N)nc3nc(N)nc(N)c3c2C)cc1 | 1.48% | 3.73% | 3.1%
Fc1ccc2[nH]c(-c3ccc(-c4ccc(CNCCc5ccncc5)cc4)cc3)nc2c1 | 4.9% | 2.46% | 2.26%
CC(C)Oc1ccc2c(c1)OC(c1ccccc1)(C(F)(F)F)NC2=O (centres undefined) | 14.6% | 12.2% | 7.18%

SMILES | inhibition [1] | inhibition [2] | inhibition [3]
CCN(CC)CCCC(C)Nc1c2ccccc2nc2c1ccc1ccccc12 (centres undefined) | 7.99% | 3.26% | 7.76%
CN1CCCc2ccc(NC(=O)c3cnc(-c4ccccc4)cn3)cc21 | 0.24% | 0.87% | -0.23%
COc1cc(NC(=O)c2c(-c3c(Cl)cccc3Cl)noc2C)c(OC)cc1Cl | 3% | 4.65% | 3.12%
OC(c1ccc2ccccc2c1)C1CN(CCc2ccccc2)CCC1(O)c1ccccc1 (centres undefined) | 0.49% | -3.49% | 0.03%
COc1ccc(N2CCN(CCCCNC(=O)c3ccc(NC(=O)c4ccc(OC(F)(F)F)cc4)cc3)CC2)c(OC)c1 | 5.81% | 5.69% | 6.29%
COc1cccc(C(=O)NC(c2ccc(Cl)cc2Cl)c2cc(Cl)c3cccnc3c2O)c1 (centres undefined) | 0.8% | -0.13% | 1.53%
O=C(Nc1n[nH]c2nc(-c3ccco3)c(Br)cc12)c1ccc(CN2CCCC2)cc1 | 1.9% | 3.71% | 3.01%
CCCc1cc(C(=O)N[C@@H](Cc2ccccc2)[C@H](O)CNC2CCOCC2)c(F)c(N2CCCCS2(=O)=O)c1 | 4.76% | 5.47% | 6.25%
O=C(NCCc1ccc(Cl)c(Cl)c1)C1CCCN(C(=O)c2ccc(O)c(-c3ccc(Cl)c(Cl)c3)c2)C1 (centres undefined) | 1.33% | 2.53% | 4.3%
Cc1ccc(OCC2CCN(c3ncc(C(=O)NC4CC4)cc3Cl)CC2)cc1 | -0.74% | -2.55% | 0.52%
CN(C)c1ccc(C(c2ccc(N(C)C)cc2)c2cc([N+](=O)[O-])ccc2Cl)cc1 | 0.57% | 0.82% | -3.09%
Cc1cnc2ccc(NS(=O)(=O)c3sc4ccc(Cl)cc4c3C)cc2c1N1CCNCC1 | 3.23% | 4.04% | -0.02%
CCc1ccc(NC(=O)c2cccc(CN3CCCN(CC4CCCCC4)CC3)c2)cc1 | 1.02% | 1.36% | -2.12%
Cc1cc(NC(c2ccc(Cl)cc2)c2ccc3cccnc3c2O)no1 (centres undefined) | 16.6% | 22.8% | 6.2%
COc1cccc(NC(=O)c2cc(C(=O)Nc3cccc(OC)c3)cc([N+](=O)[O-])c2)c1 | 2.37% | 3.98% | 1.08%
CN(C)c1nc2cc(-n3cnc4cc(-c5ccc(Cl)cc5)sc4c3=O)ccc2n1CCCN1CCCC1 | 12% | 13.9% | 6.91%
